Reference: the supplement of paper PMC10077471
Over roughly 1,900 compounds, “excess over highest single agent (ExcessHSA) synergy score, 6x6 matrix” has its median near -83; the lowest 2% begin near -370. What follows is part of a selection rich in the lowest values, with near analogues and random picks from the rest.

Test system: NCI-H446
Assay: excess over highest single agent (ExcessHSA) synergy score, 6x6 matrix; higher = less synergy (more negative = stronger synergy)
Conditions: 72 h; CellTiter-Glo viability

Row | Compound | excess over highest single agent
1 | O=C(O)c1nc(=O)[nH]c(=O)[nH]1 + Cc1sc2c(c1C)C(c1ccc(Cl)cc1)=N[C@@H](CC(=O)OC(C)(C)C)c1nnc(C)n1-2 [NCGC00250412-19] | -48.1
2 | C#CCN(C)CC1=Cc2ccccc2Oc2ccccc21 + Cc1sc2c(c1C)C(c1ccc(Cl)cc1)=N[C@@H](CC(=O)OC(C)(C)C)c1nnc(C)n1-2 [NCGC00250412-19] | -204
3 | Nc1ccc(C(=O)Nc2cccc(-c3nc(N4CCOCC4)c4oc5ncccc5c4n3)c2)cn1 + Cc1sc2c(c1C)C(c1ccc(Cl)cc1)=N[C@@H](CC(=O)OC(C)(C)C)c1nnc(C)n1-2 [NCGC00250412-19] | 98.4
4 | CO[C@H]1C[C@@H]2CC[C@@H](C)[C@@](O)(O2)C(=O)C(=O)N2CCCC[C@H]2C(=O)O[C@H]([C@H](C)C[C@@H]2CC[C@@H](OC(=O)C(C)(CO)CO)[C@H](OC)C2)CC(=O)[C@H](C)/C=C(\C)[C@@H](O)[C@@H](OC)C(=O)[C@H](C)C[C@H](C)/C=C/C=C/C=C/1C + Cc1sc2c(c1C)C(c1ccc(Cl)cc1)=N[C@@H](CC(=O)OC(C)(C)C)c1nnc(C)n1-2 [NCGC00250412-19] | -419
5 | CO[C@H]1C[C@@H]2CC[C@@H](C)[C@@](O)(O2)C(=O)C(=O)N2CCCC[C@H]2C(=O)O[C@H]([C@H](C)C[C@@H]2CC[C@@H](O)[C@H](OC)C2)CC(=O)[C@H](C)/C=C(\C)[C@@H](O)[C@@H](OC)C(=O)[C@H](C)C[C@H](C)/C=C/C=C/C=C/1C + Cc1sc2c(c1C)C(c1ccc(Cl)cc1)=N[C@@H](CC(=O)OC(C)(C)C)c1nnc(C)n1-2 [NCGC00250412-19] | -737
6 | Cc1ccccc1-n1c(Cn2nc(-c3cccc(O)c3)c3c(N)ncnc32)nc2cccc(C)c2c1=O + Cc1sc2c(c1C)C(c1ccc(Cl)cc1)=N[C@@H](CC(=O)OC(C)(C)C)c1nnc(C)n1-2 [NCGC00250412-19] | -224
7 | Nc1ncnc2c1c(-c1cccc(OCc3ccccc3)c1)cn2C1CC(CN2CCC2)C1 (configuration not stated) + Cc1sc2c(c1C)C(c1ccc(Cl)cc1)=N[C@@H](CC(=O)OC(C)(C)C)c1nnc(C)n1-2 [NCGC00250412-19] | -56.6
8 | O=C(O)[C@]1(Cc2cccc(Nc3nccs3)n2)CC[C@@H](Oc2cccc(Cl)c2F)CC1 + Cc1sc2c(c1C)C(c1ccc(Cl)cc1)=N[C@@H](CC(=O)OC(C)(C)C)c1nnc(C)n1-2 [NCGC00250412-19] | -273
9 | O=C(CCCCCCC(=O)Nc1cccnc1)NO + Cc1sc2c(c1C)C(c1ccc(Cl)cc1)=N[C@@H](CC(=O)OC(C)(C)C)c1nnc(C)n1-2 [NCGC00250412-19] | -276
10 | Cc1cnc(CNC(=O)c2c(=O)c3ccc(N4CCCN(C)CC4)nc3n3c2sc2ccccc23)cn1 + Cc1sc2c(c1C)C(c1ccc(Cl)cc1)=N[C@@H](CC(=O)OC(C)(C)C)c1nnc(C)n1-2 [NCGC00250412-19] | -259
11 | CCS(=O)(=O)c1cccc(-c2cc(C(=O)NC3CCN(C)CC3)c(C)c3[nH]c4ncc(C)cc4c23)c1 + Cc1sc2c(c1C)C(c1ccc(Cl)cc1)=N[C@@H](CC(=O)OC(C)(C)C)c1nnc(C)n1-2 [NCGC00250412-19] | -197
12 | CNC(=O)N1N=C(c2ccc(N)cc2)c2cc3c(cc2CC1C)OCO3 (configuration not stated) + Cc1sc2c(c1C)C(c1ccc(Cl)cc1)=N[C@@H](CC(=O)OC(C)(C)C)c1nnc(C)n1-2 [NCGC00250412-19] | -19.1
13 | CO[C@H]1C[C@@H]2CC[C@@H](C)[C@@](O)(O2)C(=O)C(=O)N2CCCC[C@H]2C(=O)O[C@H]([C@H](C)C[C@@H]2CC[C@@H](OCCO)[C@H](OC)C2)CC(=O)[C@H](C)/C=C(\C)[C@@H](O)[C@@H](OC)C(=O)[C@H](C)C[C@H](C)/C=C/C=C/C=C/1C + Cc1sc2c(c1C)C(c1ccc(Cl)cc1)=N[C@@H](CC(=O)OC(C)(C)C)c1nnc(C)n1-2 [NCGC00250412-19] | -598
14 | CO[C@H]1C[C@@H]2CC[C@@H](C)[C@@](O)(O2)C(=O)C(=O)N2CCCC[C@H]2C(=O)O[C@H]([C@H](C)C[C@@H]2CC[C@@H](OP(C)(C)=O)[C@H](OC)C2)CC(=O)[C@H](C)/C=C(\C)[C@@H](O)[C@@H](OC)C(=O)[C@H](C)C[C@H](C)/C=C/C=C/C=C/1C + Cc1sc2c(c1C)C(c1ccc(Cl)cc1)=N[C@@H](CC(=O)OC(C)(C)C)c1nnc(C)n1-2 [NCGC00250412-19] | -543
15 | CC[C@@H]1/C=C(\C)C[C@H](C)C[C@H](OC)[C@H]2O[C@@](O)(C(=O)C(=O)N3CCCC[C@H]3C(=O)O[C@H](/C(C)=C/[C@@H]3CC[C@H](Cl)[C@H](OC)C3)[C@H](C)[C@@H](O)CC1=O)[C@H](C)C[C@@H]2OC + Cc1sc2c(c1C)C(c1ccc(Cl)cc1)=N[C@@H](CC(=O)OC(C)(C)C)c1nnc(C)n1-2 [NCGC00250412-19] | -132
16 | Oc1cccc(-c2nc(N3CCOCC3)c3oc4ncccc4c3n2)c1 + Cc1sc2c(c1C)C(c1ccc(Cl)cc1)=N[C@@H](CC(=O)OC(C)(C)C)c1nnc(C)n1-2 [NCGC00250412-19] | -410
17 | Cc1ccc(C(=O)Nc2cccc(C(F)(F)F)c2)cc1-c1ccc2nc(NCCN3CCOCC3)ncc2c1 + Cc1sc2c(c1C)C(c1ccc(Cl)cc1)=N[C@@H](CC(=O)OC(C)(C)C)c1nnc(C)n1-2 [NCGC00250412-19] | -140
18 | Cc1cn2cc(C(=O)N(C)CCO)cc(N[C@@H]3CCOc4cccc(C)c43)c2n1 + Cc1sc2c(c1C)C(c1ccc(Cl)cc1)=N[C@@H](CC(=O)OC(C)(C)C)c1nnc(C)n1-2 [NCGC00250412-19] | 64.1
19 | COc1ncc(-c2ccc3nccc(-c4ccnnc4)c3c2)cc1NS(=O)(=O)c1ccc(F)cc1F + Cc1sc2c(c1C)C(c1ccc(Cl)cc1)=N[C@@H](CC(=O)OC(C)(C)C)c1nnc(C)n1-2 [NCGC00250412-19] | -259
20 | C=CC[C@@H]1/C=C(\C)C[C@H](C)C[C@H](OC)[C@H]2O[C@@](O)(C(=O)C(=O)N3CCCC[C@H]3C(=O)O[C@H](/C(C)=C/[C@@H]3CC[C@@H](O)[C@H](OC)C3)[C@H](C)[C@@H](O)CC1=O)[C@H](C)C[C@@H]2OC + Cc1sc2c(c1C)C(c1ccc(Cl)cc1)=N[C@@H](CC(=O)OC(C)(C)C)c1nnc(C)n1-2 [NCGC00250412-19] | -143
21 | CCn1c(-c2nonc2N)nc2cncc(CNC3CCNCC3)c21 + Cc1sc2c(c1C)C(c1ccc(Cl)cc1)=N[C@@H](CC(=O)OC(C)(C)C)c1nnc(C)n1-2 [NCGC00250412-19] | 51.1
22 | c1cncc(CN2CCC(n3ncc4c(N5CCOCC5)nc(-c5ccc6[nH]ccc6c5)nc43)CC2)c1 + Cc1sc2c(c1C)C(c1ccc(Cl)cc1)=N[C@@H](CC(=O)OC(C)(C)C)c1nnc(C)n1-2 [NCGC00250412-19] | -140
